Some test systems named below: DU-145 prostate; K-562 leukemia; MALME-3M melanoma; MDA-MB-231 breast; RXF 393 renal; SF-268 CNS; SF-295 CNS; SF-539 CNS; UACC-257 melanoma; M14 melanoma; HCT-15 colon; HT29 colon; SNB-75 CNS; SNB-19 CNS; U251 CNS; PC-3 prostate; SK-MEL-5 melanoma; UACC-62 melanoma; LOX IMVI melanoma; SK-MEL-28 melanoma.
What all share (assay): NCI-60 one-dose screen, 48 h (100 = growth as untreated, 0 = no growth, -100 = all killed)
What all share (conditions): 10 µM unless noted

The results in this text go back to PubChem BioAssay (NCI).

The panel holds about 83,000 compounds, 20% with a hit somewhere; the sample as a whole holds those more often.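 Percent growth is the endpoint: 0 to 100 indicates growth inhibition (40 means 60% inhibition), 0 means no net growth, and negative values indicate cell death.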 A number with no mark means an inactive call. Calls of active or inactive are those of the source. The calls were made as follows: active = growth percent below 10; inactive = the rest.

Regarding `CNC(=O)c1cc(Oc2ccc3nc(NC(=O)Nc4cc(C(F)(F)F)cc(C(F)(F)F)c4)sc3c2)ccn1`, the growth with DU-145 prostate is -39.6% (active); with K-562 leukemia, -2.97% (active); in the assay with MALME-3M melanoma it was -57.5% (active); with MDA-MB-231 breast, -53.1% (active); in the assay on RXF 393 renal it was -24.5% (active); in the assay on SF-268 CNS it was -25.6% (active). The growth in the assay on SF-295 CNS is -81.9% (active); in the assay with SF-539 CNS, -80% (active); in the assay with UACC-257 melanoma it was -50.8% (active); in the assay with M14 melanoma, -39% (active); in the assay with HCT-15 colon it was -4.69% (active); in the assay with HT29 colon, -71.3% (active). Also, the growth was -71.3% (active) with SNB-75 CNS; 2.44% (active) with SNB-19 CNS; -81.8% (active) in the assay with U251 CNS; -38.9% (active) with PC-3 prostate; -47.6% (active) with SK-MEL-5 melanoma; -63.3% (active) in the assay with UACC-62 melanoma. Besides, the growth with LOX IMVI melanoma was -87.5% (active); in the assay on SK-MEL-28 melanoma, -71% (active).
On to `CCCCCCNCc1cc(C(C)(C)C)cc(CNCCCCCC)c1O`, for which the growth in the assay on DU-145 prostate was -78.7% (active); in the assay on K-562 leukemia, -48.8% (active); in the assay on MALME-3M melanoma, -73.2% (active); in the assay on MDA-MB-231 breast, -83.6% (active); in the assay with RXF 393 renal, -93.3% (active); with SF-268 CNS it was 9.67% (active). The growth is 29.4% in the assay with SF-295 CNS; -89.9% (active) with SF-539 CNS; -84.1% (active) in the assay with UACC-257 melanoma; -88.6% (active) in the assay on M14 melanoma; -59.6% (active) in the assay with HCT-15 colon; -86% (active) in the assay on HT29 colon. The growth was -62.1% (active) in the assay with SNB-75 CNS; 9.11% (active) in the assay with SNB-19 CNS; -88.4% (active) with U251 CNS; 6.77% (active) in the assay with PC-3 prostate; -98.2% (active) in the assay on SK-MEL-5 melanoma; -85.3% (active) with UACC-62 melanoma. Moreover, the growth with LOX IMVI melanoma and in the assay on SK-MEL-28 melanoma was -88.8% (active) in each case.
In the case of `CNCCNc1nc2ccccc2c2c(=O)c3cc(F)ccc3oc12`, the growth with DU-145 prostate was 48.6%; with K-562 leukemia it was 56%; with MALME-3M melanoma, 86.3%; with MDA-MB-231 breast it was 39.2%; in the assay on RXF 393 renal, 59.2%; in the assay on SF-268 CNS, 58.2%. Also, the growth in the assay on SF-295 CNS is 75.4%; in the assay on SF-539 CNS it was 58.9%; with UACC-257 melanoma it was 99.4%; in the assay with M14 melanoma, 86.8%; with HCT-15 colon, 49.1%; with HT29 colon, 24.5%. Moreover, the growth with SNB-75 CNS was 56.8%; in the assay with SNB-19 CNS, 57.9%; in the assay on U251 CNS, 50.2%; with PC-3 prostate it was 46.9%; in the assay with SK-MEL-5 melanoma, 73.3%; in the assay with UACC-62 melanoma it was 85%. Moreover, the growth in the assay with LOX IMVI melanoma was 44.6%; with SK-MEL-28 melanoma it was 84.5%.
With `CNC(=O)c1cc(Oc2ccc3nc(Nc4cc(Cl)cc(Cl)c4)ccc3c2)ccn1`, the growth is 78% with DU-145 prostate; 19.1% in the assay with K-562 leukemia; 64.7% in the assay with MALME-3M melanoma; 34.6% in the assay on MDA-MB-231 breast; 92.4% with RXF 393 renal; 59.8% in the assay on SF-268 CNS. Also, the growth in the assay with SF-295 CNS is 47.1%; in the assay with SF-539 CNS, 75.3%; with UACC-257 melanoma, 53.2%; in the assay on M14 melanoma it was 38.5%; in the assay on HCT-15 colon it was 41.4%; with HT29 colon, 15.3%. Also, the growth in the assay on SNB-75 CNS is 70.2%; in the assay with SNB-19 CNS, 75.2%; in the assay on U251 CNS it was 58.2%; in the assay on PC-3 prostate, 40.3%; in the assay with SK-MEL-5 melanoma, 51.8%; in the assay on UACC-62 melanoma it was 44.7%. For the same compound, the figures for the growth in the assay with LOX IMVI melanoma and in the assay with SK-MEL-28 melanoma were 45.9% and 61.4%, respectively.
Take `Cc1cnc(Nc2ccc(N3CCN(C)CC3)cc2)nc1Nc1ccc(Cl)c(NS(=O)(=O)C(C)(C)C)c1`: the growth in the assay on DU-145 prostate was 13.4%; in the assay with K-562 leukemia, 7.56% (active); in the assay on MALME-3M melanoma it was 19.3%; in the assay on MDA-MB-231 breast, 4.33% (active); with RXF 393 renal, -78.2% (active); in the assay on SF-268 CNS, 15.7%. Moreover, the growth in the assay on SF-295 CNS is 26.1%; in the assay on SF-539 CNS, -36.4% (active); in the assay with UACC-257 melanoma, 5.3% (active); with M14 melanoma, 8.84% (active); in the assay with HCT-15 colon, 4.29% (active); in the assay with HT29 colon it was -31.1% (active). The growth in the assay on SNB-75 CNS is -36.8% (active); in the assay on SNB-19 CNS it was 53.1%; in the assay on U251 CNS it was 24.2%; with PC-3 prostate it was 39.4%; in the assay on SK-MEL-5 melanoma, -8.43% (active); in the assay with UACC-62 melanoma, 16.1%. Besides, the growth in the assay on LOX IMVI melanoma was -84.4% (active); with SK-MEL-28 melanoma, 35.2%.
With `Cl.Fc1c[c-]c(-c2ccccn2)c(F)c1.[Pt].c1ccc([PH+](C[PH+](c2ccccc2)c2ccccc2)c2ccccc2)cc1`, the growth in the assay with DU-145 prostate was -94.8% (active); in the assay with K-562 leukemia, -18.5% (active); with MALME-3M melanoma, -92.9% (active); with MDA-MB-231 breast, -83.8% (active); in the assay on RXF 393 renal it was -91.6% (active); with SF-268 CNS it was -70% (active). Also, the growth in the assay on SF-295 CNS was -87.6% (active); in the assay on SF-539 CNS, -86.4% (active); in the assay with UACC-257 melanoma, -48.6% (active); with M14 melanoma, -87.1% (active); in the assay with HCT-15 colon it was -80.1% (active); in the assay with HT29 colon it was -64.7% (active). For the same compound, the growth was -95.5% (active) with SNB-75 CNS; -88.9% (active) in the assay with SNB-19 CNS; -77.1% (active) with U251 CNS; -57.7% (active) in the assay on PC-3 prostate; -98.2% (active) in the assay with SK-MEL-5 melanoma; -82.3% (active) in the assay on UACC-62 melanoma. Moreover, the values for the growth with LOX IMVI melanoma and in the assay with SK-MEL-28 melanoma were -88.9% (active) and -92.5% (active), respectively.
With `CNC(=O)c1c(NC(=O)c2ccc(C(C)(C)C)cc2)sc2c1CCC(=O)C2`, the growth in the assay on DU-145 prostate was 27.7%; with K-562 leukemia, 5.54% (active); with MALME-3M melanoma, -12.8% (active); in the assay with MDA-MB-231 breast, -20.5% (active); with RXF 393 renal it was -11.3% (active); in the assay with SF-268 CNS, 14%. The growth in the assay on SF-295 CNS is 2.19% (active); in the assay with SF-539 CNS, -51.9% (active); in the assay on UACC-257 melanoma, 16.8%; with M14 melanoma, 3.53% (active); with HCT-15 colon, -20.5% (active); with HT29 colon it was 3.63% (active). The growth in the assay on SNB-75 CNS is -27.8% (active); in the assay on SNB-19 CNS, 17.7%; with U251 CNS, 4.12% (active); in the assay on PC-3 prostate, -0.67% (active); in the assay on SK-MEL-5 melanoma, -83.1% (active); in the assay on UACC-62 melanoma, 0.579% (active). Besides, the growth with LOX IMVI melanoma is 8.5% (active); with SK-MEL-28 melanoma, 12.2%.
Regarding `c1ccc2c(c1)nc(-n1ccnc1)c1nc3ccccc3n12`, the growth was 76.9% with DU-145 prostate; 88.1% in the assay on K-562 leukemia; 92.9% in the assay on MALME-3M melanoma; 72.3% in the assay with MDA-MB-231 breast; 64.9% in the assay with RXF 393 renal; 37.9% in the assay on SF-268 CNS. For the same compound, the growth with SF-295 CNS is 83.7%; with SF-539 CNS it was 66%; with UACC-257 melanoma it was 82.3%; with M14 melanoma, 93.1%; in the assay on HCT-15 colon it was 82.7%; in the assay on HT29 colon, 74%. Moreover, the growth is 70% in the assay with SNB-75 CNS; 42.8% in the assay on SNB-19 CNS; 61.5% with U251 CNS; 68% with PC-3 prostate; 68.9% with SK-MEL-5 melanoma; 72% with UACC-62 melanoma. The values for the growth in the assay on LOX IMVI melanoma and in the assay on SK-MEL-28 melanoma were 71% and 82.5%, respectively.
